The whole screen tested about 63,000 compounds, of which about 1,100 (1.7%) were called active. The entries come from a sample that favours actives as a whole. Measured potencies and affinities stand elsewhere. Unmarked numbers belong to inactive results. Cut-off read from the data, not from the text of the source: active = cytotoxicity above about 50%; inactive = the rest.
experiment: HPDE-C7 pancreatic duct cell viability loss – fluorescence, HTS (AID 430); conditions: HPDE-C7 pancreatic duct cells viability, at 10 µM, stronger effect = higher value;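 note: cells exposed to compound for 48 hours before viability readout; 0% = vehicle and 100% = reference cytotoxic drug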

Row | SMILES | cytotoxicity
1 | CCOC(=O)C1=C(C)NC(SCc2cc(=O)[nH][nH]2)=C(C#N)C1c1cccs1 (stereo not drawn) | 37.1%
2 | COc1cc2c(=O)n(Cc3ccco3)c(=O)n(CC(=O)c3ccc(Br)cc3)c2cc1OC | 86% (active)
3 | Clc1ccc(C2=Nn3c(nnc3-c3n[nH]c4c3CCC4)SC2)cc1Cl | 76.8% (active)
4 | CCN(c1ccccc1)c1cc(C)nc2nc(C)nn12 | -20.9%
5 | CCNc1sc(C(=O)c2cccs2)c(N)c1C#N | -12.7%
6 | Cc1ccc(-c2cc(C(F)F)nc(NCc3cccnc3)n2)cc1 | 28.4%
7 | CCN(CC)S(=O)(=O)c1ccc(F)cc1 | -8.3%
8 | O=C(CN(C1CC1)S(=O)(=O)c1ccc(S(=O)(=O)N2CCCCCC2)cc1)Nc1ccccc1 | 7.4%
9 | CC1CCN(S(=O)(=O)c2ccc(NC(=O)Cn3nnc(-c4ccccc4)n3)cc2)CC1 | 3.7%
10 | O=C(c1cc(-c2ccncc2)nc2ccc(Br)cc12)N1CCN(c2ccccn2)CC1 | 12.7%
11 | O=C(Nc1ccc2nc(-c3ccc(Br)o3)[nH]c2c1)c1ccco1 | 44.7%
12 | Cc1ccc(O)c(CC(C)C)n1 | -4.7%
13 | COc1ccc(S(=O)(=O)N(C)CC(=O)N2CCCCCC2)cc1OC | -2.9%
14 | CCOC(=O)C1=C(N2CCCCC2)c2cc3c(n2C1=O)CCCC3 | 10.1%
15 | COCCOC(=O)c1[nH]c2c(c1C)C(=O)C(C(=O)OC)C(C)C2 (stereo not drawn) | -7.3%
16 | CCOC(=O)CN(Cc1ccccc1)S(=O)(=O)c1ccc(NC(C)=O)cc1 | -2.7%
17 | O=C(OCc1ccc(F)cc1Cl)c1ccccn1 | 4.8%
18 | O=C(O)C1C2C=CC3(CN(CC(O)COc4ccccc4)C(=O)C13)O2 (stereo not drawn) | -8.7%
19 | COc1cccc(-c2nc(-c3ccc(NC(=O)c4cccnc4)cc3)no2)c1 | 70.7% (active)
20 | CC(=O)C1=C(C)NC(SCC(=O)c2ccc(F)cc2)=C(C#N)C1c1ccco1 (stereo not drawn) | 79.8% (active)
21 | COc1ccc(C(=O)Oc2cccnc2)cc1OC | -11.9%

Row | SMILES | cytotoxicity
22 | CSCCOC(=O)c1[nH]c2c(c1C)C(=O)CC(c1ccco1)C2 (stereo not drawn) | 64.9% (active)
23 | CC(=O)c1ccc(C(=O)Nc2nnc(-c3ccc(Cl)cc3)o2)cc1 | 66.8% (active)
24 | O=C(Nc1ccc(-c2noc(-c3cccs3)n2)cc1)c1cccnc1 | 53.2% (active)
25 | N#CCCCSc1nnc(-c2ccc(Cl)cc2)n1-c1ccccc1 | -20.2%
26 | COc1ccc(-c2nnc(-c3ccc(N)cc3)o2)cc1 | 2.5%
27 | CCN(CC)C(=O)CSc1nnc(-c2cccs2)n1Cc1ccco1 | 17.7%
28 | Cc1nc(NC2=NCN(Cc3ccc4c(c3)OCO4)CN2)nc2ccccc12 | 2.1%
29 | O=C(c1ccccc1C(=O)N1CCN(c2ccc(F)cc2)CC1)N1CCN(c2ccc(F)cc2)CC1 | 2.5%
30 | Cc1cc(Cl)c2c(c1)[C@]1(C(=O)N2)[C@@H]2C(=O)N(Cc3ccccc3)C(=O)[C@@H]2[C@@H]2CCCN21 | -13.3%
31 | O=C(Nc1ccc(S(=O)(=O)NCCc2ccccc2)cc1)c1ccc(Br)o1 | 12%
32 | O=c1c(C=NCCCn2ccnc2)c(-c2ccccc2)[nH]n1-c1nc2ccccc2s1 | 57.5% (active)
33 | Cc1ccc2c(c1)c1c(n2CC(O)Cn2nc(C)c(Br)c2C)C(=O)CCC1 (stereo not drawn) | -7.3%
34 | Cc1ccc(/C=c2\sc3nc(-c4ccccc4Br)nn3c2=O)o1 | 2.6%
35 | Cc1csc(NC(=O)c2c(O)c3cccc4c3n(c2=O)CCC4)n1 | -11.1%
36 | Cc1nnc2sc(-c3cccc(NC(=O)c4ccc(-c5cccc(Cl)c5)o4)c3)nn12 | 0.6%
37 | COc1ccc(CN(C(=O)CSc2nnc(-c3ccc(F)cc3)o2)c2ccc(F)cc2)cc1 | 3%
38 | COc1cc(C(=O)N2CCN(c3cccc(C)c3C)CC2)cc(OC)c1OC | 67.4% (active)
39 | CCOC(=O)c1ccc(Oc2nc(SC)nc(N(C)C)n2)cc1 | -23.6%
40 | COc1ccccc1C(=O)N1CCN(c2cccc(C(F)(F)F)c2)CC1 | 60.8% (active)
41 | CC(c1ccco1)N(C(=O)CSc1ccc(Br)cc1)c1ccccn1 (stereo not drawn) | 9.1%
42 | Cn1cc(/C=N/n2cnc3sc4c(c3c2=O)CCCC4)c2ccccc21 | 21.2%

Row | SMILES | cytotoxicity
43 | Cc1sc2ncn3ncnc3c2c1C | 4.8%
44 | N#C/C(=C(/O)CN1CCOCC1)c1nc2ccccc2s1 | 1.3%
45 | O=C(CN1C(=O)C2CC=C(Cl)CC2C1=O)N1CCOCC1 (stereo not drawn) | -3.5%
46 | Cc1cc(C)nc(SC2=CS(=O)(=O)c3ccccc32)n1 | 4.3%
47 | O=C(CSc1nc2cc(Cl)ccc2s1)NC(=O)NCc1ccco1 | -4.7%
48 | CCCc1[nH]n(-c2nc3ccccc3s2)c(=O)c1C=NCCN1CCOCC1 | 8.6%
49 | C=CCn1c(=O)c(C(=O)Nc2ccccc2O)c(O)c2ccccc21 | -18%
50 | COc1cccc(C2=NOC(C(=O)NCc3ccccn3)C2)c1 (stereo not drawn) | -11.7%
51 | O=C(CCn1c(=O)oc2ccccc21)N1CCN(c2ccccc2F)CC1 | 1.4%
52 | Cn1c(OCc2cccnc2)nc2c1c(=O)n(Cc1ccccc1)c(=O)n2C | 25%
53 | CC(=O)N1CCc2cc(S(=O)(=O)CCC(=O)NCc3ccc4c(c3)OCO4)ccc21 | -4.4%
54 | COC(=O)c1cc(-c2ccc3c(c2)OCO3)nc2ccccc12 | -9.6%
55 | COc1cc(C(=O)Nc2ccc(NC(=O)c3ccco3)nc2)cc(OC)c1OC | -2.5%
56 | COc1cc(NC(=O)Nc2ccccc2)c(OC)cc1NC(=O)CN1CCCCC1 | 6.1%
57 | CCCCOc1ccc(C(=O)N2CCCCCC2)cc1 | -14.5%
58 | CCN1CCN(CCNC(=O)c2ccc(CS(=O)(=O)c3ccccc3C)o2)CC1 | -0.5%
59 | COc1ccc(-c2cc(-c3cccs3)c(C#N)c(SCC(=O)NCc3ccco3)n2)cc1 | 52% (active)
60 | Cc1cccc(-c2noc(CN(C(=O)CCc3ccccc3)C(C)C)n2)c1 | -16.1%
61 | O=C(Nc1ccccn1)c1ccc2ccccc2n1 | -1.6%
62 | Cc1ccc2[nH]c3c(c2c1)CN(C(=O)CN1CCN(c2ccccc2)CC1)CC3 | 26.1%
63 | Oc1ccc(CNc2ccccc2F)c2cccnc12 | -4.7%
